Data reported in ChEMBL document CHEMBL2218924, “A broad activity screen in support of a chemogenomic map for kinase signalling research and drug discovery” (Biochem J, 2013).

What was measured:
[1] = target: T1, Serine/threonine-protein kinase TBK1 (Homo sapiens) (UniProt Q9UHD2); settings: at 10 µM
T1 sequence (whole entry): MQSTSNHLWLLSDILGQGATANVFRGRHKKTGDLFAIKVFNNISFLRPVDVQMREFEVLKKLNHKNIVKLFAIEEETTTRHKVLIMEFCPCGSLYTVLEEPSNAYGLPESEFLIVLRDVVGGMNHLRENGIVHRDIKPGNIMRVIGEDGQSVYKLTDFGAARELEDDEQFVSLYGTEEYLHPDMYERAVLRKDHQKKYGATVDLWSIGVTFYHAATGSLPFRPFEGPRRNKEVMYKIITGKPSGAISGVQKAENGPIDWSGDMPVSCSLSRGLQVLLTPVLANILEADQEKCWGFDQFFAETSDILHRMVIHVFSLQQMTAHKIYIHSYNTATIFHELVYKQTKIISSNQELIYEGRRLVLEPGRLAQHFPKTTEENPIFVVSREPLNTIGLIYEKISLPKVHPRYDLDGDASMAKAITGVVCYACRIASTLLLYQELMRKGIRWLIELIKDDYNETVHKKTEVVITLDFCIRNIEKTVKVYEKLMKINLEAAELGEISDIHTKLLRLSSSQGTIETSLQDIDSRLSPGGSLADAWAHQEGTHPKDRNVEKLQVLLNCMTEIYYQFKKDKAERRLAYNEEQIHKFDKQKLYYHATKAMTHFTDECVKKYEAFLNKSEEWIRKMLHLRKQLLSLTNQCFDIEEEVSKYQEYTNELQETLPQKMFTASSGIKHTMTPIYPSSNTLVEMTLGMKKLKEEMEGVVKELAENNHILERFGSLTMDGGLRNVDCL

[2] = target: T2, TGF-beta receptor type-1 (Homo sapiens) (UniProt P36897); settings: at 1 µM
T2 sequence (whole entry): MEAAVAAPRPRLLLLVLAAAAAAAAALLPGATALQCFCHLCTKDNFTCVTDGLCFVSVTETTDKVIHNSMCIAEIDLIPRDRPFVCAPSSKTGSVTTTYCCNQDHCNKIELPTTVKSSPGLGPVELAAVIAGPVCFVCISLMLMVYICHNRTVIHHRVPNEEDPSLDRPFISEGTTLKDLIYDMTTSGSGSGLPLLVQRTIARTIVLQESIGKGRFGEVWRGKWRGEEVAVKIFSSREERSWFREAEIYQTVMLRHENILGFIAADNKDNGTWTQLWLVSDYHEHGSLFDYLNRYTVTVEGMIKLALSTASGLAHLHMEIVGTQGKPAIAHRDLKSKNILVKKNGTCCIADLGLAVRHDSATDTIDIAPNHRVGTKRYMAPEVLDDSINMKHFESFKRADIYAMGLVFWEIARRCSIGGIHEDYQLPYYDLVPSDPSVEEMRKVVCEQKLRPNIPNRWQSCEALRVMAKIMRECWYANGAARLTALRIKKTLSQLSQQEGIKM

[3] = target: T2, TGF-beta receptor type-1 (Homo sapiens); settings: at 10 µM
[4] = target: Insulin-like growth factor 1 receptor (Homo sapiens) (UniProt P08069); settings: at 1 µM
Chain of Insulin-like growth factor 1 receptor (Homo sapiens) (P08069 31-736 limits assumed): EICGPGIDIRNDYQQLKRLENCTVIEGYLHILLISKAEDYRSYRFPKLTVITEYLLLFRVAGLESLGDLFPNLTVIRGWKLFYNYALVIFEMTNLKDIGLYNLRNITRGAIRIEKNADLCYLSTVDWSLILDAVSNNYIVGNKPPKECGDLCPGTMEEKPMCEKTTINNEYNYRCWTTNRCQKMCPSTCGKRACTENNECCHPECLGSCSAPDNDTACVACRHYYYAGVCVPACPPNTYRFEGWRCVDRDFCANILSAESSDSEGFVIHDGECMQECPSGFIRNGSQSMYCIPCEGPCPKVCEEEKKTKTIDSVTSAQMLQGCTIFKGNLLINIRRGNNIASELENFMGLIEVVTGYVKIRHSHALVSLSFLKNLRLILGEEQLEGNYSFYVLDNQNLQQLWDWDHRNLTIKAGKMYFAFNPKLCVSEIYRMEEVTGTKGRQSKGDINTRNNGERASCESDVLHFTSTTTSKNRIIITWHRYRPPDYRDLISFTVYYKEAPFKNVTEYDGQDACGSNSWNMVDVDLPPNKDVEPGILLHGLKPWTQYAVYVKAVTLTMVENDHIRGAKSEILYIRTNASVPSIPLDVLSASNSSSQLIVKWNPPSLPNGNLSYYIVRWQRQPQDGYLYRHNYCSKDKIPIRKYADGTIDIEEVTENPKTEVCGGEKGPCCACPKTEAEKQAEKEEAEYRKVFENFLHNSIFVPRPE
Chain of Insulin-like growth factor 1 receptor (Homo sapiens) (P08069 741-1367 limits assumed): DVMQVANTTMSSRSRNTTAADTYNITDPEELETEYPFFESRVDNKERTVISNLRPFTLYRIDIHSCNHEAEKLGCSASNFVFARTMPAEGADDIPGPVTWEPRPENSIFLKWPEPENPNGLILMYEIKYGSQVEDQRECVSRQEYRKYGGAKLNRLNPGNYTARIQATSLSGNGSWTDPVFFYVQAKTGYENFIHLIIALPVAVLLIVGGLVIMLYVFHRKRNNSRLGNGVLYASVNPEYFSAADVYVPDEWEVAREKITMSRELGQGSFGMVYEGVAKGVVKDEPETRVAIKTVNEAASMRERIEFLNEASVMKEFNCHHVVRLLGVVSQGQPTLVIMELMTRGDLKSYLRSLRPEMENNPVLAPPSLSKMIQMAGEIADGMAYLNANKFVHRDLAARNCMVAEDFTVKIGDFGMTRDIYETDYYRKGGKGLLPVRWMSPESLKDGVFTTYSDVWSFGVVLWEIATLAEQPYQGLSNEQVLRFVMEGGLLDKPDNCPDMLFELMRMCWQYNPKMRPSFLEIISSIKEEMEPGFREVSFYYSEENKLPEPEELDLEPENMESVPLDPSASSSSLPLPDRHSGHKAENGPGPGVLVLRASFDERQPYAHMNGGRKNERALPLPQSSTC

[5] = target: Insulin-like growth factor 1 receptor (Homo sapiens) (UniProt P08069); settings: at 10 µM
[6] = target: T3, Inhibitor of nuclear factor kappa-B kinase subunit alpha (Homo sapiens) (UniProt O15111); settings: at 1 µM
T3 sequence (whole entry): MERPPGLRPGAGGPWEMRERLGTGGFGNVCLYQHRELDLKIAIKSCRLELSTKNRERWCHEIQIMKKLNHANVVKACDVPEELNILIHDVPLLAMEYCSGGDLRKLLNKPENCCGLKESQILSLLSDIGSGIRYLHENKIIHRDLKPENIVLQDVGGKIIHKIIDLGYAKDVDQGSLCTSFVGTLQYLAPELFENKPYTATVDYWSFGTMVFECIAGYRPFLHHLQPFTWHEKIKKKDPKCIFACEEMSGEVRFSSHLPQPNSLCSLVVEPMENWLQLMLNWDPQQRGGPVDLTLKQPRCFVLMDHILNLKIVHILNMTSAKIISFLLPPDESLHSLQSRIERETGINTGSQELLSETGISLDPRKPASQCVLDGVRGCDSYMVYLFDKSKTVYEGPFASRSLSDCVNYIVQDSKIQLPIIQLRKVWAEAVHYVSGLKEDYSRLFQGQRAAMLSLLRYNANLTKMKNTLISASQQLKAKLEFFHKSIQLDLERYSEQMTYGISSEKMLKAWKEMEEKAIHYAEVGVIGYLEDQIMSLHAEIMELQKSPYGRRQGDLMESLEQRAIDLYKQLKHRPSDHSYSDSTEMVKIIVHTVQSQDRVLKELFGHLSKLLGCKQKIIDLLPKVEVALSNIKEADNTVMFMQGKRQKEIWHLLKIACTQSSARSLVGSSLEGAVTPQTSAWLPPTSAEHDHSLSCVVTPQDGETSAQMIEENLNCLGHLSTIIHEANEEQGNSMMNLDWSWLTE

[7] = target: T3, Inhibitor of nuclear factor kappa-B kinase subunit alpha (Homo sapiens); settings: at 10 µM
[8] = target: T4, Inhibitor of nuclear factor kappa-B kinase subunit beta (Homo sapiens) (UniProt O14920); settings: at 1 µM
T4 sequence (whole entry): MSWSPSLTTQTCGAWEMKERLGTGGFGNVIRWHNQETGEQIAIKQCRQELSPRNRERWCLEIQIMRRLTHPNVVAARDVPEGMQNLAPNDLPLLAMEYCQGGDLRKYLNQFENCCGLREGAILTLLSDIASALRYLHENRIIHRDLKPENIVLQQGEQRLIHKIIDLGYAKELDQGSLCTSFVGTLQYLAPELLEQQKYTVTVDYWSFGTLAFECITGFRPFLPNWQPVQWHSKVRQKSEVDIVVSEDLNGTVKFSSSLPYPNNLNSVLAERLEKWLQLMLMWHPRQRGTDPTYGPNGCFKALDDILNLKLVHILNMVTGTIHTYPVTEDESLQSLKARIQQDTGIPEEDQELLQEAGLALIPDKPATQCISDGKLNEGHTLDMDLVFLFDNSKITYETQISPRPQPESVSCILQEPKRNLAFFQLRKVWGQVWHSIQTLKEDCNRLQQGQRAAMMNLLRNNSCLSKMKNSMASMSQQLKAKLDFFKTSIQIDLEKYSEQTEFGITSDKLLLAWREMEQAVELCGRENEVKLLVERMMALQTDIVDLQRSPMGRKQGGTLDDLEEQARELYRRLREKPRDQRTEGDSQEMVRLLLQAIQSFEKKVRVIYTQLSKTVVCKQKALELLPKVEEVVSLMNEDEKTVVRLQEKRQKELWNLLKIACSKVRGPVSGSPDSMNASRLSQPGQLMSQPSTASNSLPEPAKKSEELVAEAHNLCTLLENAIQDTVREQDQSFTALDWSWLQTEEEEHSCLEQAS

[9] = target: T4, Inhibitor of nuclear factor kappa-B kinase subunit beta (Homo sapiens); settings: at 10 µM
[10] = target: Insulin receptor (Homo sapiens) (UniProt P06213); settings: at 1 µM
Chain of Insulin receptor (Homo sapiens) (P06213 28-758 limits assumed): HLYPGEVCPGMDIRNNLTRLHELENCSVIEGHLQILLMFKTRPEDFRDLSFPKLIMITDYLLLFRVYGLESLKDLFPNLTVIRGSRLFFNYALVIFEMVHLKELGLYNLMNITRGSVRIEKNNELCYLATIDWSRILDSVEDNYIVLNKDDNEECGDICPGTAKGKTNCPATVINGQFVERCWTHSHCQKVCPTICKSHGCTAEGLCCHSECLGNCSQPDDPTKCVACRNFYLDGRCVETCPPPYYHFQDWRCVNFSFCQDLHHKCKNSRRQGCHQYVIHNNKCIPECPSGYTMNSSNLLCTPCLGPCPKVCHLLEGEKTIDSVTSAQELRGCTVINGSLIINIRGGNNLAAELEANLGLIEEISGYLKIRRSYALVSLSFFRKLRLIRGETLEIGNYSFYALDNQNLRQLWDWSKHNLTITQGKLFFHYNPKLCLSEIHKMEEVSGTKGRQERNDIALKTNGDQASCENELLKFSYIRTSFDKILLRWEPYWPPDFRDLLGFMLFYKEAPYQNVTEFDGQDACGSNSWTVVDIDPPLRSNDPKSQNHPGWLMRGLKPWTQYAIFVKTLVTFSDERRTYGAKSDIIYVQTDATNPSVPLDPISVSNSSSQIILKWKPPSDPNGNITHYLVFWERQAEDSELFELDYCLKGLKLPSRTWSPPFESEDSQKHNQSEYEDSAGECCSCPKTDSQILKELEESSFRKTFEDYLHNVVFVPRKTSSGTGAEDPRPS
Chain of Insulin receptor (Homo sapiens) (P06213 763-1382 limits assumed): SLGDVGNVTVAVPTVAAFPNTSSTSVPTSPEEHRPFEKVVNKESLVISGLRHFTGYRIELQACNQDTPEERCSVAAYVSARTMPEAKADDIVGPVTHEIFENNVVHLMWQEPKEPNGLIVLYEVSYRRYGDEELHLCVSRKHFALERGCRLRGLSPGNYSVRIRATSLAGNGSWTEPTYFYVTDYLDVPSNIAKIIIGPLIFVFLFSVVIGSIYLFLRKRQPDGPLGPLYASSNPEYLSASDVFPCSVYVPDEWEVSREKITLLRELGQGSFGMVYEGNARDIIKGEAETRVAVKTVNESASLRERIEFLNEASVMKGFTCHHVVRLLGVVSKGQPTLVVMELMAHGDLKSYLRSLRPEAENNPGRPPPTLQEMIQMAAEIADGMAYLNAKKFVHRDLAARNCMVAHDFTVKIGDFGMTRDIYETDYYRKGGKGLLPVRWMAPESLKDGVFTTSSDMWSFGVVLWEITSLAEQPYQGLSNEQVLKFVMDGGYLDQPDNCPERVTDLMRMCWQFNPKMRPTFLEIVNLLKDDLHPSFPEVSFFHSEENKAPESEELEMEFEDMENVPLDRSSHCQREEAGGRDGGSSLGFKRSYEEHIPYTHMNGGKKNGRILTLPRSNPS

Nc1ccc2ncnc(NCCc3ccc(Oc4ccccc4)cc3)c2c1
residual activity [1]: 62% | residual activity [2]: 117% | residual activity [3]: 112% | residual activity [4]: 116% | residual activity [5]: 119% | residual activity [6]: 107% | residual activity [7]: 101% | residual activity [8]: 115% | residual activity [9]: 110% | residual activity [10]: 139%
